Holding throughout (conditions): Compound concentration 20.0 uM
In assay [1] the target is Tyrosine-protein kinase ABL1 (Homo sapiens) (UniProt P00519).
Assay [2] concerns the target Bromodomain-containing protein 4 (Homo sapiens) (UniProt O60885).
In assay [3] the target is Cyclin-dependent kinase 2 (Homo sapiens) (UniProt P24941).
For assay [4], the target named is Casein kinase I isoform delta (Homo sapiens) (UniProt P48730).
Assay [5] has as its target Glycogen synthase kinase-3 beta (Homo sapiens) (UniProt P49841).
The target in assay [6] is Mitogen-activated protein kinase 1 (Homo sapiens) (UniProt P28482).
Chain of Mitogen-activated protein kinase 1 (Homo sapiens) (P28482 whole entry): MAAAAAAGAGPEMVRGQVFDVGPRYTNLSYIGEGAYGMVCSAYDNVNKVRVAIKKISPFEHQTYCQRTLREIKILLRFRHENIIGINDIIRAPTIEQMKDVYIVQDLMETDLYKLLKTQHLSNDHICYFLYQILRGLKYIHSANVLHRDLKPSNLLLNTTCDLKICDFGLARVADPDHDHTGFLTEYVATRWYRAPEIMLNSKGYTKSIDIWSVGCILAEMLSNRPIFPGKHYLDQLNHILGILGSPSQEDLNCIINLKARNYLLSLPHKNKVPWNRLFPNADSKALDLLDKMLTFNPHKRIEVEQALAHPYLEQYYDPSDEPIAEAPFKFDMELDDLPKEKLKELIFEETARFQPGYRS
The target in assay [7] is T1, Aurora kinase A (Homo sapiens) (UniProt O14965).
T1 sequence (whole entry): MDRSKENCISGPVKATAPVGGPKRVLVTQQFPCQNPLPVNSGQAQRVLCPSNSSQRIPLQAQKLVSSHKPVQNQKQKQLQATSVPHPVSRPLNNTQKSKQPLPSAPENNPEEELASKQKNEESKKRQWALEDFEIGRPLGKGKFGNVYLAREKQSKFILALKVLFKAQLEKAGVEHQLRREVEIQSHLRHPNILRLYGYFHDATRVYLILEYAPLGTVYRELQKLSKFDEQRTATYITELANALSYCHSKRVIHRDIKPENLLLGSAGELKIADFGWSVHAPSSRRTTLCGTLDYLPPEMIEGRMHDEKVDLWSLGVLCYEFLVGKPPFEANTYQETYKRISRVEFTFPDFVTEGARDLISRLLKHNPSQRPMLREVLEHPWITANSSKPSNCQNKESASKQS

Assay [8] concerns the target T2, Transcription intermediary factor 1-alpha (Homo sapiens) (UniProt O15164).
T2 sequence (whole entry): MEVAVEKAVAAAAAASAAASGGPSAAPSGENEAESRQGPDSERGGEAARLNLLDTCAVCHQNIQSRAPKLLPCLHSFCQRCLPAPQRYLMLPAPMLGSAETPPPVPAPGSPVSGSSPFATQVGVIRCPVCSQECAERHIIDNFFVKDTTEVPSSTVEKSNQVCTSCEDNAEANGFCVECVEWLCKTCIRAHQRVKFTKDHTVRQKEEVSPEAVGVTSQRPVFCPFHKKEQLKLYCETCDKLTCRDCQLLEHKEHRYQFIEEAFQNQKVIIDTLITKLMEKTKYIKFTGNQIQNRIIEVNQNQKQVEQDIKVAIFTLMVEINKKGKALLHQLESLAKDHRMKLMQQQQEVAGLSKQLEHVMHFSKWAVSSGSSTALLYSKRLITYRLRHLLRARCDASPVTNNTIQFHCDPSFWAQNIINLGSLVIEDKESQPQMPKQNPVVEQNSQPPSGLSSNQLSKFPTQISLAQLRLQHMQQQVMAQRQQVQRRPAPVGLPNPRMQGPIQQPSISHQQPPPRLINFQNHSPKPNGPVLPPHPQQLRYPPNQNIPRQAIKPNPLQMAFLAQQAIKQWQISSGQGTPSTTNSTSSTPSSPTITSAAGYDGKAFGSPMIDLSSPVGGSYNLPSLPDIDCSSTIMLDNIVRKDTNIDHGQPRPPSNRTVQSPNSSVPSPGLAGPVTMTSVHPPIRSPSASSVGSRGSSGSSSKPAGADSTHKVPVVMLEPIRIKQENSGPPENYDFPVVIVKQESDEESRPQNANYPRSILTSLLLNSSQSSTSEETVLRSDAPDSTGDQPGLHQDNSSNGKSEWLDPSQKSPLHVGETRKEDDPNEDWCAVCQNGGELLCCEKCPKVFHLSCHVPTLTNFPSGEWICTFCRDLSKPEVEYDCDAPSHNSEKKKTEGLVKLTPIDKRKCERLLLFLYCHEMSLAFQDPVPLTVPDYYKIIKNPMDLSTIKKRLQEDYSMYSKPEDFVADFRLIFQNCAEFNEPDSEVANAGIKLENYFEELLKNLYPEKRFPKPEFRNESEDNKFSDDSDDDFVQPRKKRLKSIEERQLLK

The structures appear in SMILES notation.

Chain of Tyrosine-protein kinase ABL1 (Homo sapiens) (P00519 whole entry): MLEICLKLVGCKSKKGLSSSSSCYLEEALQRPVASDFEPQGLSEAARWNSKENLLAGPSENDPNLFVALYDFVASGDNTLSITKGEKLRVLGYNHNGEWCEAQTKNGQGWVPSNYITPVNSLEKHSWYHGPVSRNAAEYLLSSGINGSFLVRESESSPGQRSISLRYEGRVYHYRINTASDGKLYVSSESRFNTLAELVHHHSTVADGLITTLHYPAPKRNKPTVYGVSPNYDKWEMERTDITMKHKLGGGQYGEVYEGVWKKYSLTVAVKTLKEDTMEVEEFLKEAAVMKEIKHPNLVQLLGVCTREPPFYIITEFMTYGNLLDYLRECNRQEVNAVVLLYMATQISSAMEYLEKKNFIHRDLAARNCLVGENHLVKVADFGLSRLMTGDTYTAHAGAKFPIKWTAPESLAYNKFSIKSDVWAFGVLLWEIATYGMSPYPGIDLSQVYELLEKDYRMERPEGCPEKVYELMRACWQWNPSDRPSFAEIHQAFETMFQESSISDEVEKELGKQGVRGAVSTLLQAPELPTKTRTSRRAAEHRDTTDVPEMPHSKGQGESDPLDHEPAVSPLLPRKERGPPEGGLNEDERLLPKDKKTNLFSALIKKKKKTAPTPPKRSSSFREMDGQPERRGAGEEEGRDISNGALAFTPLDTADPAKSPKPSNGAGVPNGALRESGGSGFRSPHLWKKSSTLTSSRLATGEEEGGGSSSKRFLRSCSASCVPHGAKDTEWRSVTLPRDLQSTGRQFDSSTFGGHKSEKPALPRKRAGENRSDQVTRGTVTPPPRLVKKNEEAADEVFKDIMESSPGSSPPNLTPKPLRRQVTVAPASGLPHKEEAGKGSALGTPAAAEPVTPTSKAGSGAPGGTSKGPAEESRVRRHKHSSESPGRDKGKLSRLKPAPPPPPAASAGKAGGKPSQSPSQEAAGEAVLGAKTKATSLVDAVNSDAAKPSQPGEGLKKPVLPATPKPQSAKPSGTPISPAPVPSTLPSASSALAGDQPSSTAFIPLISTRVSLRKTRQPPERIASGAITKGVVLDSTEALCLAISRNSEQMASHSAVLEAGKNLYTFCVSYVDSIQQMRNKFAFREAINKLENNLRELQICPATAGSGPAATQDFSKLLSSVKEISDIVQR
Chain of Glycogen synthase kinase-3 beta (Homo sapiens) (P49841 whole entry, looked up): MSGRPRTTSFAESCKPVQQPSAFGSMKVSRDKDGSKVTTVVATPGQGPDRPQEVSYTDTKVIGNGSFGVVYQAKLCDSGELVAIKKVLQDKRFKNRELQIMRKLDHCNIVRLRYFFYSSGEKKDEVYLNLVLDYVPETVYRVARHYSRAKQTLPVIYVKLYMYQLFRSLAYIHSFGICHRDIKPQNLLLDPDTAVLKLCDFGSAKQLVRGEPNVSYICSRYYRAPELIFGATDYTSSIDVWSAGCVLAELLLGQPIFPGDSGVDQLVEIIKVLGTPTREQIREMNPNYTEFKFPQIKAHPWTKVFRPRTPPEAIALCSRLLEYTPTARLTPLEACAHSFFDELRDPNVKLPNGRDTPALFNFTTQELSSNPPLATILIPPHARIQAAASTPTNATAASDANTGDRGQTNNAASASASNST
Chain of Casein kinase I isoform delta (Homo sapiens) (P48730 whole entry, looked up, canonical isoform): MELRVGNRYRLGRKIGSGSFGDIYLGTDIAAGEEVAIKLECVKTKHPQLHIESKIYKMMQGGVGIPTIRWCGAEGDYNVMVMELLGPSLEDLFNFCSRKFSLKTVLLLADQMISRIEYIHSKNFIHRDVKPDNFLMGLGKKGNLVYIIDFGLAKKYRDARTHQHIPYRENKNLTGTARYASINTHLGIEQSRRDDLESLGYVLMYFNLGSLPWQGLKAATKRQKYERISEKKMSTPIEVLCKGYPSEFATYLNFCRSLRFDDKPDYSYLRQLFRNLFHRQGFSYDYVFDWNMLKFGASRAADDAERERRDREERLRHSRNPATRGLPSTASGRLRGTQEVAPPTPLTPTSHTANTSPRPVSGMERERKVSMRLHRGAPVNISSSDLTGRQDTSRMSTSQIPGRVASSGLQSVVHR

Consider `COc1ncc(C)c(-c2ccc3c(c2)[nH]c(=O)c2cnn([C@H]4CCOC4)c23)c1C`, for which the ΔTm in assay [1] is 1.31 °C; in assay [2], -3.36 °C; in assay [3], -0.21 °C; in assay [4] it was -0.26 °C; in assay [5], 0.55 °C; in assay [6] it was -0.06 °C. Also, the ΔTm was -2.59 °C in assay [7] and -0.98 °C in assay [8].
`NCCOCCOCCNC(=O)Cc1ccc(Nc2nc(NCc3ccc(F)cc3)nc(NCC3CCCCC3)n2)cc1`: the ΔTm was 0.61 °C in assay [1]; -3.77 °C in assay [2]; 0.63 °C in assay [3]; 0.54 °C in assay [4]; 0 °C in assay [5]; 0.37 °C in assay [6]. For the same compound, the ΔTm is -2.14 °C in assay [7] and -0.27 °C in assay [8].
Consider `CC1C(C#N)=C(N)OC2=C1C(=O)CC(c1cccc3ccccc13)C2` (stereo unspecified), for which the shift in melting temperature (ΔTm) was 0.3 °C in assay [1]; -2.09 °C in assay [2]; -0.28 °C in assay [3]; 3.72 °C in assay [4]; 4.85 °C in assay [5]; -2.01 °C in assay [6]. The shift in melting temperature (ΔTm) is -0.97 °C in assay [7] and -1.61 °C in assay [8].
As for `CCOC(=O)Oc1c(OC)cc(C(=O)O[C@H]2C[C@H]3CN4CCc5c([nH]c6cc(OC)ccc56)[C@@H]4C[C@H]3[C@@H](C(=O)OC)[C@@H]2OC)cc1OC`, the ΔTm in assay [1] is 0.54 °C; in assay [2] it was -2.32 °C; in assay [3] it was 0.27 °C; in assay [4], -0.84 °C; in assay [5], -0.14 °C; in assay [6], -0.02 °C. For the same compound, the ΔTm in assay [7] is -2.27 °C; in assay [8], 0.01 °C.
As to `N=C(N)N/N=C/c1cccc(Cl)c1Cl`, the ΔTm in assay [1] is 0.36 °C; in assay [2], -1.26 °C; in assay [3], -0.05 °C; in assay [4], 0.55 °C; in assay [5], -0.98 °C; in assay [6], 0.2 °C. The thermal shift (ΔTm) is -0.81 °C in assay [7] and -0.47 °C in assay [8].
For the compound `Nc1c[nH]c(=O)c2cc(-c3ccccc3)sc12`, the ΔTm was 0.27 °C in assay [1]; -1.56 °C in assay [2]; -0.22 °C in assay [3]; 0.6 °C in assay [4]; -0.86 °C in assay [5]; 0.57 °C in assay [6]. For the same compound, the ΔTm was -0.64 °C in assay [7] and -1.2 °C in assay [8].
Turning to `CCCC(NC(=O)C(CC(C)C)NC(=O)OCc1ccccc1)C(=O)C(=O)NCc1ccccn1` (racemic), the ΔTm was 0.33 °C in assay [1]; -1.67 °C in assay [2]; -0.66 °C in assay [3]; 0.03 °C in assay [4]; -0.68 °C in assay [5]; -0.49 °C in assay [6]. Besides, the values for the ΔTm in assay [7] and in assay [8] were -1.04 °C and -0.95 °C, respectively.
Take `COCCOc1cc(CC2CCN(CCc3ccc4c(c3)C(=O)CCO4)CC2)ccc1Br`: the ΔTm in assay [1] is 0.83 °C; in assay [2], -2.23 °C; in assay [3], 0.15 °C; in assay [4], -0.07 °C; in assay [5] it was -0.17 °C; in assay [6], 0.56 °C. Besides, the ΔTm is -2.41 °C in assay [7] and -0.98 °C in assay [8].
Turning to `CCc1c(C#N)c(S[C@@H](C(N)=O)c2ccccc2)nc(N(C)C)c1C#N`, the ΔTm in assay [1] was 0.6 °C; in assay [2] it was -2.37 °C; in assay [3], 0.24 °C; in assay [4], -0.69 °C; in assay [5], 0.35 °C; in assay [6], 0.45 °C. The ΔTm in assay [7] is -2.54 °C; in assay [8] it was 0.58 °C.
Consider `Cc1c(CN2CCC(Nc3ncnc4sc(CC(F)(F)F)cc34)CC2)ccc2c1cc(C#N)n2Cc1cn[nH]c1`, for which the ΔTm in assay [1] was 0.97 °C; in assay [2], -1.35 °C; in assay [3], -0.07 °C; in assay [4], 1.61 °C; in assay [5], 0.28 °C; in assay [6], -7.35 °C. Also, the ΔTm in assay [7] was -1.51 °C; in assay [8] it was 0.6 °C.
Regarding `COc1ccccc1C(=O)Nc1cc2c(cc1N1CCNC[C@H]1C)n(C)c(=O)n2C`, the ΔTm is 0.51 °C in assay [1]; 1.74 °C in assay [2]; 0.17 °C in assay [3]; 0.91 °C in assay [4]; 0.41 °C in assay [5]; 0.25 °C in assay [6]. The ΔTm was -0.29 °C in assay [7] and 0.27 °C in assay [8].
For `Cc1cc(C)c(CNC(=O)c2cc(Cl)c3c(c2C)O[C@@](C)([C@H]2CC[C@H](N(C)C)CC2)O3)c(=O)[nH]1`, the ΔTm is 0.37 °C in assay [1]; -1.88 °C in assay [2]; 0.46 °C in assay [3]; 0.43 °C in assay [4]; -0.76 °C in assay [5]; 0.07 °C in assay [6]. The ΔTm in assay [7] was -0.52 °C; in assay [8] it was -2.02 °C.
As for `Cc1cc(/N=N/c2ccc(S(=O)(=O)Nc3ccccn3)cc2)c(N)cc1O`, the ΔTm in assay [1] was 0.27 °C; in assay [2] it was 9 °C; in assay [3], 1.3 °C; in assay [4] it was -0.2 °C; in assay [5] it was -0.93 °C; in assay [6], 0.31 °C. Moreover, the ΔTm is -2.28 °C in assay [7] and 1 °C in assay [8].
For the compound `C[C@H]1CCCN1Cc1nc2cc(NC(=O)c3ccc4c(cnn4C)c3)ccc2[nH]1`, the ΔTm in assay [1] was 2.18 °C; in assay [2], -0.92 °C; in assay [3], 0.64 °C; in assay [4], 0.92 °C; in assay [5] it was -0.87 °C; in assay [6] it was 0.27 °C. Moreover, the values for the ΔTm in assay [7] and in assay [8] were -0.14 °C and -0.88 °C, respectively.
For `Cc1[nH]nc(C(F)(F)F)c1Cc1sc2c(c1C(=O)N1C[C@](C)(O)CO1)c(=O)n(C)c(=O)n2C(C)C`, the thermal shift (ΔTm) in assay [1] is 0.25 °C; in assay [2] it was 1.76 °C; in assay [3], 1.15 °C; in assay [4], -0.46 °C; in assay [5], -0.31 °C; in assay [6], 0.35 °C. In addition, the results for the ΔTm in assay [7] and in assay [8] were -1.82 °C and 1.02 °C, respectively.
Regarding `CC(C)N(C(=O)c1cc(F)ccc1Oc1cncnc1N1CC2(CCN(C[C@H]3CC[C@H](NS(C)(=O)=O)CC3)CC2)C1)C(C)C`, the ΔTm is 0.57 °C in assay [1]; -1.5 °C in assay [2]; 0.13 °C in assay [3]; -0.36 °C in assay [4]; -0.7 °C in assay [5]; 0.13 °C in assay [6]. Moreover, the ΔTm in assay [7] is -2.37 °C; in assay [8], 0.16 °C.
For `CC(C)(Sc1ccncc1-c1ccc(C#N)c2ccccc12)C(=O)O`, the ΔTm in assay [1] is -0.01 °C; in assay [2] it was -0.37 °C; in assay [3] it was -0.1 °C; in assay [4], -0.19 °C; in assay [5], -0.7 °C; in assay [6], 0.17 °C. Also, the ΔTm is -1.93 °C in assay [7] and -0.49 °C in assay [8].
As for `COc1ccc2nc3[nH]nc(C)c3c(NCCOCCO)c2c1`, the ΔTm in assay [1] is 0.63 °C; in assay [2], -1.31 °C; in assay [3], 0.26 °C; in assay [4] it was 0.76 °C; in assay [5] it was 2.8 °C; in assay [6], -0.01 °C. Moreover, the results for the shift in melting temperature (ΔTm) in assay [7] and in assay [8] were 0.31 °C and -0.59 °C, respectively.
In the case of `N[C@@H](CC(=O)Nc1ccc(Oc2cc(F)c(F)cc2Br)cc1)C(=O)O`, the ΔTm in assay [1] is 0.75 °C; in assay [2], -3.05 °C; in assay [3] it was -0.04 °C; in assay [4], 0.11 °C; in assay [5], -0.55 °C; in assay [6], 0.24 °C. Moreover, the ΔTm was -2.19 °C in assay [7] and 0.54 °C in assay [8].
In the case of `Oc1nc(-c2ccc(C(F)(F)F)cc2)nc2c1CSCC2`, the ΔTm is 0.58 °C in assay [1]; -2.75 °C in assay [2]; 0.01 °C in assay [3]; -0.13 °C in assay [4]; 0.44 °C in assay [5]; 0.11 °C in assay [6]. Also, the ΔTm in assay [7] was -2.41 °C; in assay [8], -0.56 °C.
In the case of `CC1(NC(=O)COc2cccc(-c3nc4c(c(Nc5ccc(-c6cn[nH]c6)cc5)n3)CN(C3CCC3)CC4)c2)CC1`, the ΔTm in assay [1] was 0.81 °C; in assay [2], -2.72 °C; in assay [3], 0.02 °C; in assay [4] it was -0.75 °C; in assay [5] it was -0.18 °C; in assay [6], 0.14 °C. Besides, the figures for the ΔTm in assay [7] and in assay [8] were 0.11 °C and -0.35 °C, respectively.
On to `CC(C)c1ccc(C(=O)N=C(N)N)cc1S(C)(=O)=O`, for which the ΔTm in assay [1] was 0.77 °C; in assay [2], -2.81 °C; in assay [3], 0.03 °C; in assay [4], -0.25 °C; in assay [5], -0.76 °C; in assay [6], 0.04 °C. Also, the ΔTm in assay [7] is -2.37 °C; in assay [8] it was -0.41 °C.

Usually ΔTm stands for the change in melting temperature against a reference sample.

The record behind these values is ChEMBL document CHEMBL5724796, “Tm Shift (DSF) assay results for EUbOPEN Chemogenomics Library” (2024).
